# Measured values reported in PubChem BioAssay (NCATS).
# Results filed as inconclusive are left out. A call without a number means that no potency is given here. Activity calls are given as the source filed them. Calls follow the shape of the dose curve; as a rule, active = well fitted curve in the direction sought with a large enough effect; inconclusive = small, poorly fitted or top-dose-only effect, or another doubt; inactive = no such curve, though single readings can be large; an effect the other way counts as inactive or inconclusive.
# Tests used:
# [1] = molecular target: Glutathione peroxidase 1 (Homo sapiens) (UniProt P07203); assay: Primary qHTS Assay for Inhibitors of Recombinant Selenoprotein Glutathione Peroxidase 1 (GPX1) (AID 1845191); also: nearly all actives have a fitted effect of over 65% in size; also: potency is read from the fitted curve at half-maximal effect
# Procedure, shortened: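 NADPH consumption tracked by fluorescence at 340/450 nm between t=0 and t=15 min, room temperature. Final mix: 10 nM GPX1, 100 nM glutathione reductase, 1 mM GSH, 0.5 mM NADPH, 0.5 mM cumene hydroperoxide, 0.01% BSA; 30 min compound–enzyme preincubation.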
# [2] = molecular target: Phospholipid hydroperoxide glutathione peroxidase GPX4 (Homo sapiens) (UniProt P36969); assay: Primary qHTS Assay for Inhibitors of Recombinant Selenoprotein Glutathione Peroxidase 4 (GPX4) (AID 1845192); also: nearly all actives have a fitted effect of over 65% in size
# Procedure, shortened: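 NADPH consumption followed by fluorescence at 340/450 nm, t=0 and after 15 min at room temperature. Reaction started with cumene hydroperoxide (0.5 mM final) after 30 min compound–GPX4 preincubation; final 200 nM GPX4, 100 nM GR, 1 mM GSH, 0.5 mM NADPH.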
# [3] = molecular target: Luciferin 4-monooxygenase (Photinus pyralis) (UniProt P08659); assay: Primary firefly luciferase (FLuc) qHTS assay for identification of artifact compounds. (AID 1845220); also: nearly all actives have a fitted effect of over 60% in size
# Procedure, shortened: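 FLuc 10 nM; luciferin 10 uM; ATP 10 uM; Tris-acetate pH 7.6, Mg-acetate 10 mM; 15 min RT preincubation; 5 min reaction; luminescence.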
# [4] = Primary fluorescence-based thiol-reactive (MSTI) qHTS assay for identification of artifact compounds. (AID 1845221);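 also: series mostly up to about 54 µM; thiol-reactive compounds lower the probe fluorescence signal; nearly all actives have a fitted effect of over 65% in size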
# Procedure, shortened: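 First, 4 uM MSTI in 2% DMSO/PBS pH 7.4 was dispensed; next, compounds were added; then plates sat 1 h at room temperature without light. Finally, emission at 598 nm was recorded.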
# [5] = system: Nanoluciferase (engineered Oplophorus gracilirostris luciferase); assay: Primary Nanoluciferase (NLuc) qHTS assay for identification of artifact compounds. (AID 1845222);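 also: NLuc secreted into diluted conditioned medium of S16 cells; series mostly up to about 54 µM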
# Procedure, shortened: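 NLuc from S16 cell medium (1:55) plus test compounds, 15 min, room temperature. Luminescence after Nano-Glo (1:100) addition, 5 min.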
# Chain of Phospholipid hydroperoxide glutathione peroxidase GPX4 (Homo sapiens) (P36969 whole entry, looked up): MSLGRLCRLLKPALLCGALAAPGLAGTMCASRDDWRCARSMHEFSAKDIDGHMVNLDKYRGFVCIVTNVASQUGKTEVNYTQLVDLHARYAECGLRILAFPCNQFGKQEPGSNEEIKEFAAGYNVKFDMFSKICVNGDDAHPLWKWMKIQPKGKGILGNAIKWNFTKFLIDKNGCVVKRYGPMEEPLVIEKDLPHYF
# Chain of Glutathione peroxidase 1 (Homo sapiens) (P07203 whole entry, looked up): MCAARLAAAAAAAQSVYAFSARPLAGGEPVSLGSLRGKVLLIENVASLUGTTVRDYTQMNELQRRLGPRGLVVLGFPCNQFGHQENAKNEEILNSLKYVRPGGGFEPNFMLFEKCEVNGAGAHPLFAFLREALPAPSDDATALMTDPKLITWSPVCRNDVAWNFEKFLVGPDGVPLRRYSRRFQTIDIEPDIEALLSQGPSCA
Structure (SMILES),Potency [1],Potency [2],Potency [3],outcome [4],Potency [5]
N#C/C(=C\c1ccc(-c2cc(Cl)ccc2Cl)o1)C(=O)Nc1cccc2ncccc12,inactive,inactive,–,–,–
CCCOC(=O)c1ccc(O)cc1,inactive,inactive,–,–,–
Cc1ccc(C(=O)c2ccc(CC(=O)O)n2C)cc1,inactive,inactive,–,–,–
O=C(O)/C=C\C(=O)O,inactive,inactive,–,–,–
Cn1ncc(S(=O)(=O)Cc2ccccc2)c(Br)c1=O,inactive,inactive,–,–,–
COc1ccc(-c2cc(=S)ss2)cc1,11.4 µM (active),inactive,–,–,–
CC(C)NC[C@@H](O)c1ccc(O)c(O)c1,inactive,inactive,–,–,–
CC(C)NCC(O)COc1cccc2ccccc12 (configuration not stated),inactive,inactive,–,–,–
CCCCCCCCCCCCOCCO,inactive,inactive,–,–,–
O=C(NOCC1CC1)c1cc(Br)c(F)c(F)c1Nc1ccc(I)cc1Cl,inactive,inactive,–,–,–
CN(C)c1ccc(/C=C2\C(=O)Nc3ccccc32)cc1,inactive,inactive,–,–,–
S=c1[nH]c2ccccc2s1,inactive,inactive,–,–,–
CCCSc1ccc2nc(NC(=O)OC)[nH]c2c1,inactive,inactive,–,–,–
O=C1NC(O)=NC1(c1ccccc1)c1ccccc1,inactive,inactive,–,–,–
O=C(CCCCCN1CCN(c2ccccc2-c2ccccc2)CC1)NC1CCCc2ccccc21 (configuration not stated),inactive,inactive,–,–,–
O=C1CN(/N=C/c2ccc([N+](=O)[O-])o2)C(=O)N1,inactive,inactive,–,–,–
c1ccc2sc(SSc3nc4ccccc4s3)nc2c1,inactive,inactive,–,–,–
C=CC(N)CCC(=O)O (configuration not stated),inactive,inactive,–,–,–
Cc1cc(NC2CCCCC2)nc(-n2nc(C)cc2C)n1,inactive,inactive,–,–,–
N[C@@H](CC(=O)O)C(=O)O,inactive,inactive,–,–,–
CC(=O)c1ccc(OCC(=O)N2CCCCC2)cc1,inactive,inactive,inactive,inactive,inactive
CN1[C@@H]2CC[C@H]1CC(OC(c1ccccc1)c1ccccc1)C2 (some centres not stated),inactive,inactive,inactive,inactive,inactive
COc1cc(/C=C/C(=O)N2CCN(CC(=O)N3CCCC3)CC2)cc(OC)c1OC,inactive,inactive,inactive,inactive,inactive
CSc1nc(N)c2ncn([C@@H]3O[C@H](COP(=O)(O)OP(=O)(O)OP(=O)(O)O)[C@@H](O)[C@H]3O)c2n1,inactive,inactive,–,–,–
CC(=O)O[C@H]1C[C@@]2(C)[C@@H](C[C@@H](O)[C@H]3[C@@]4(C)CC[C@@H](O)[C@@H](C)[C@@H]4CC[C@@]32C)/C1=C(\CCC=C(C)C)C(=O)O,inactive,inactive,inactive,inactive,inactive
CCNC(=O)[C@H]1O[C@@H](n2cnc3c(N)nc(NCCc4ccc(CCC(=O)O)cc4)nc32)[C@H](O)[C@@H]1O,inactive,inactive,inactive,inactive,inactive
CC1(C)S[C@@H]2[C@H](NC(=O)[C@H](NC(=O)N3CCN(S(C)(=O)=O)C3=O)c3ccccc3)C(=O)N2[C@H]1C(=O)O,inactive,inactive,inactive,inactive,inactive
